# Screens deposited in PubChem by several laboratories.
# RmlCD inh mix: inhibitors of RmlC and RmlD coupled enzymes. actives 0.39% (n = 110,000). inhibition, % at 5.5 µM. RmlC/RmlD coupled enzyme inhibition, 384-well mixture HTS; in the data active = inhibition above about 30%, passing the limit was not always enough
# RT RNaseH block: blocks HIV-1 RNase H cleavage of RNA/DNA duplex | P04585 | RT-RNase H RNA/DNA duplex cleavage, fluorescence | inhibition, % at 10 µM | actives 1.9% (n = 65,000) | AID 565; in the data active = inhibition above about 50%
# Numbers without * were called inactive; ? = inconclusive; · = not tested or not shown. Many of the other results were omitted from the sample, so hits are more common in it than they were.
SMILES,RmlCD inh mix,RT RNaseH block
CCOc1cc2[nH]c(=O)n(CCC(=O)NCCc3ccccc3)c(=O)c2cc1OCC,5,64*
CCN(CC)c1cc2nc(C)n(Cc3ccccc3)c(=O)c2cc1NC(=O)C1CC1,-2,·
Cn1c(SCC(=O)Nc2ccc3c(c2)OCCO3)nnc1-c1ccccn1,11,-3
CCc1cc(=O)oc2c(C)c(O)c(CN3CCCCC3)cc12,93*,0
CN(C(=O)CSc1nnc2ccccn12)C1CCS(=O)(=O)C1 (configuration not stated),5,·
CCC(c1nnnn1Cc1ccco1)N(CCc1ccccc1)Cc1cc2cc(C)ccc2[nH]c1=O (configuration not stated),-4,61*
CCOC(=O)c1ccc(NC(=O)CC2Sc3ncnn3C2=O)cc1 (configuration not stated),-15,60*
CCCCOc1ccc(-c2c(C#N)c(N)nc(SCC(N)=O)c2C#N)cc1,4,63*
S=C(NCc1ccco1)N1CCN(Cc2ccco2)CC1,-11,·
CCN(CC)c1cccc(OC2=NS(=O)(=O)c3ccccc32)c1,125,55*
Cc1ccc(N2C(=O)c3ccc(C(=O)O)cc3C2=O)cc1C,7,·
Cc1ccc(-n2nc3c(c2NC(=O)c2ccc(OC(C)C)cc2)CS(=O)C3)cc1 (configuration not stated),-4,-13
CCOC(=O)c1sc2nc(N3CCOCC3)c3c(c2c1N)CCCC3,-184,-3
CC(=O)n1c2ccccc2c2c1c1ccccc1n2C,-22,57*
Cc1nc(Sc2cccn2C)c(C(F)(F)F)c(=O)[nH]1,-7,-15
O=C(Nc1nc2ccccc2n1Cc1ccccc1)c1ccco1,-8,-86
COC(=O)c1nn2c(C(F)(F)F)cc(-c3ccc(Br)o3)nc2c1Br,-9,64*
COc1ccc(C2C=C(c3cccs3)Nc3nc(CCCO)nn32)cc1 (configuration not stated),44*,0
COC(=O)c1sc2ccccc2c1C(=O)OC,6,-27
Cc1cc(C)c(C)c(C(=O)CSc2nnc(-c3ccc4[nH]c(C)c(C)c4c3)o2)c1C,-13,·
CCOC(=O)C1CCN(C(=O)c2cccc(Cl)c2)CC1,11,-3
O=C1C(=O)N(CCCn2ccnc2)C(c2cccnc2)/C1=C(/O)c1ccc(Br)cc1 (configuration not stated),·,1
CCOc1ccc(N2C(=O)CC(Sc3nccc(C)n3)C2=O)cc1 (configuration not stated),-6,-17
CN(C(=O)c1cccnc1)c1nnc(-c2cccnc2)s1,3,66*
COc1ccc(-n2c(C)cc(C(=O)CSc3nn4c(=O)c(C(C)(C)C)nnc4s3)c2C)cc1,-10,50*
SMILES,RmlCD inh mix,RT RNaseH block
CCN(C)c1ccc(/C=N\n2nnnc2N)cc1,71*,-15
CC[N+](C)(CC)CCCOC(=O)C(O)(c1ccccc1)C1CCCCC1 (configuration not stated),-15,·
Cc1cccn2cc(CNC(=O)C3CCCCC3)nc12,·,-22
CCOC(=O)c1c(-c2ccccc2)csc1NC(=O)c1nn(CC)cc1Br,131,67*
O=C(CSc1nc2ccccc2s1)Nc1nccs1,14,·
COC(=O)c1ccccc1NC(=O)C1CCCN(c2nnc(-n3cccc3)s2)C1 (configuration not stated),7,-1
COC(=O)CC(=O)CSc1nc2c(cc1C#N)CCC2,77*,5
COc1ccc(NC(=O)Cn2nnc(-c3ccccc3N)n2)cc1OC,-11,8
CCN1C(=O)c2c(C)nc3ccccc3c2C1=O,-16,-12
Cc1cc(C)n(CC(C)O)c(=O)c1C#N (configuration not stated),6,·
C/C=C/c1ccc(OCCCCN2C(=O)NC(C)(C)C2=O)c(OC)c1,8,-7
CCOc1ccc(C2=Nn3c(nnc3-c3ccccc3OC)SC2)cc1,-10,3
CCCCc1cc(=O)oc2c(CN3CCCC3)c(O)ccc12,?,3
COC(=O)c1[nH]c2ccc(Cl)cc2c1NC(=O)CCN1CCN(C2CCCCC2)CC1,3,1
Cc1ccc(OC2=NS(=O)(=O)c3ccccc32)cc1,-14,·
CC(=O)Nc1nnc(-c2ccc3c(c2)CCCC3)o1,8,-63
COCCNC(=O)c1c(N)n(CCCn2ccnc2)c2nc3ccccc3nc12,124*,-2
CC(Cc1ccccc1)NC(=O)C1(c2ccccc2)CCOCC1 (configuration not stated),4,·
COC(=O)C1=C(c2ccccc2)C[C@@H]2CC[C@H]1N2C(=O)NCc1ccccc1,6,·
COc1ccc(Cn2c3nc4ccccc4nc3c3c(=O)n(Cc4ccco4)c(C)nc32)cc1,·,62*
CCOC(=O)c1nn(-c2ccccc2C)c2nc(-c3ccc(C)cc3)c(C#N)c(=O)n12,8,·
COc1ccc(N2CCn3c2nc2c3c(=O)n(CCCc3ccccc3)c(=O)n2C)c(OC)c1,9,-10
O=C(NCc1ccco1)c1ccc2c(=O)n(CCC3=CCCCC3)c(=O)[nH]c2c1,5,52*
Cn1cc(S(=O)(=O)CC(=O)N2CCCc3ccccc32)c2ccccc21,4,-14
CC(C)OCCCNC(=O)C1CCC(=O)N1C1CCCC1 (configuration not stated),22,·
SMILES,RmlCD inh mix,RT RNaseH block
COc1ccc(Cn2nnnc2C(c2cccs2)N2CCN(c3ccccc3)CC2)cc1 (configuration not stated),-9,9
Cc1ccc(S(=O)(=O)NCCOC(=O)Nc2sc(=S)n(C)c2C)cc1,-12,50*
COCCCn1c(N)c(C(=O)OC(C)COC)c2nc3ccccc3nc21 (configuration not stated),46*,3
Cc1nc2ccc(-c3nc4ccccc4o3)cc2[nH]1,6,·
CCn1c(CNC(=O)Cc2ccc(OC)cc2)nnc1SCC(=O)Nc1nccs1,-5,3
O=C(c1ccccc1)N1CCC(c2nc3c(nnn3Cc3ccccc3Cl)c(=O)[nH]2)CC1,-58,·
Cc1ccc(C(=O)N2CCC3(CC2)Oc2ccc(Cl)cc2C(=O)C32CC(c3ccc(Cl)cc3)=NO2)s1 (configuration not stated),7,·
Cc1ccc2nc3c(cc(C(=O)NCCCn4ccnc4)n3C)c(=O)n2c1,62*,-3
CCn1c(SCC(=O)NC2CCCC2)nnc1-c1c[nH]c2ccccc12,-6,·
CCOC(=O)Nc1nnc(-c2ccc(OC)c(OC)c2)s1,31*,2
Cc1cccc(OCC(=O)Nc2nonc2NC(=O)COc2cccc(C)c2)c1,-16,·
O=C1C(Cl)=C(N2CCOCC2)C(=O)N1c1cccc(Cl)c1,8,93*
CC(=O)Nc1ccc(S(=O)(=O)Nc2nnc(C(C)(C)C)s2)cc1,-23,·
Cn1nc(-c2ccc(N3CCCCC3)c(NC(=O)c3ccco3)c2)c2ccccc2c1=O,9,-4
CCOc1cc(-c2c(C#N)c(N)nc3c2CCCC3C)ccc1O (configuration not stated),0,-13
O=c1oc2c(CN3CCOCC3)c(O)c(Cl)cc2c2c1CCC2,56*,0
Cc1[nH]n(C(N)=S)c(=O)c1C(c1ccccc1)C(C#N)C#N (configuration not stated),0,51*
O=C(CN1C(=O)CCSc2ccccc21)N1CCC2(CC1)OCCO2,5,-4
CC(C)Oc1cc2oc(=O)c3c(c2cc1Cl)CCC3,-6,-9
COc1cc(-c2nnc(COc3ccc(Cl)cc3C)o2)cc(OC)c1OC,4,·
